What all share (parameters): scale not given: direction of the effect not stated beside the values
For experiment [1], the target named is Protein translocase subunit SecA (Escherichia coli (strain K12)) (UniProt P10408). Kind of experiment: Assay to Identify E. coli SecA ATPase Inhibitors. It counts as functional. Conditions: 30 µM.
Experiment [2] concerns the target T1, Ubiquitin-activating enzyme e1, putative (Leishmania donovani (strain BPK282A1)) (UniProt E9BSI1).
T1 sequence (whole entry): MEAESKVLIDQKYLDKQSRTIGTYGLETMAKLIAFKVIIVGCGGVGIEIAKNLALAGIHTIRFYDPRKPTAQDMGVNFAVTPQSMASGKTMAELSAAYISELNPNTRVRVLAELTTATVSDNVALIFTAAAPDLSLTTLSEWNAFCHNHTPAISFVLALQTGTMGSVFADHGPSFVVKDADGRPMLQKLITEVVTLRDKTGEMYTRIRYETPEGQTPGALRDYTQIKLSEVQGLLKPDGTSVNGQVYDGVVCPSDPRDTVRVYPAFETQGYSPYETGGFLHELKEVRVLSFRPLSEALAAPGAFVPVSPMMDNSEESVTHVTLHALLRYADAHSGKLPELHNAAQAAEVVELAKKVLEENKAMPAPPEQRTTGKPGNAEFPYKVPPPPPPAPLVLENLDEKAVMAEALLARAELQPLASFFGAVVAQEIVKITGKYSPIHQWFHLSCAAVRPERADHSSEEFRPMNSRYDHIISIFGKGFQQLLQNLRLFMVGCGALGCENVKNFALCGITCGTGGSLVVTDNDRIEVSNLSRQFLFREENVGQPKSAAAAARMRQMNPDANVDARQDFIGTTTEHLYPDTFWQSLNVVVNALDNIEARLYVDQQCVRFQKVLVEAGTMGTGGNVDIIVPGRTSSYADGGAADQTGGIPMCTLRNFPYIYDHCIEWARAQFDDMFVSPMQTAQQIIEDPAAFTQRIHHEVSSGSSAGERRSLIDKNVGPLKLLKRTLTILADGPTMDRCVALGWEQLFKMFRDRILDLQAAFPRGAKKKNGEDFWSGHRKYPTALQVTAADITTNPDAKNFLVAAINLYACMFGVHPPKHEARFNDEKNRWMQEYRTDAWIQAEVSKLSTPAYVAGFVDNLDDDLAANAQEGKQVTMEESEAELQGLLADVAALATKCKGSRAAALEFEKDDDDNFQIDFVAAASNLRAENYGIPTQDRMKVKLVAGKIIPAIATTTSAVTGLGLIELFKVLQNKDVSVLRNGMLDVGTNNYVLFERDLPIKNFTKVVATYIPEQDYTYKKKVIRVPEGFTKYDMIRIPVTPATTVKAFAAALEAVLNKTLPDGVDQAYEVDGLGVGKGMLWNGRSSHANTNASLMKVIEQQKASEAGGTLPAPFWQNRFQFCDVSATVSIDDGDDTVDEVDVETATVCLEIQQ
The experiment can be described thus: Leishmania donovani Ubiquitin Activating Enzyme (LdE1). It counts as functional. The settings on record: 30 µM.

Experiment [3] concerns the target AMP-activated protein kinase, AMPK (Homo sapiens) (UniProt P54646+O43741+P54619+Q9UGJ0+Q9Y478+Q13131+Q9UGI9). Kind of experiment: AMP-dependent Kinase enzyme assay. An in vitro enzyme assay that detects ADP turnover that is directly proportional to AMPK activity. This uses naive AMPK that is activated during the assay with MK-8722. It counts as functional. Conditions: 30 µM.

Experiment [4] addresses Sialic acid-binding Ig-like lectin 9 (Homo sapiens) (UniProt Q9Y336). Kind of experiment: Hs-Siglec9 ALPHAscreen SOP 20170721. The settings on record: 10 µM. (In general: Bead proximity is the source of the signal in Alpha formats.)
A further experiment has as its system Trypanosoma cruzi. Kind of experiment: Trypanosoma cruzi phosphomannomutase and mannose-1-phosphate guanylyltransferase assay. The class given is functional. Conditions: 10 µM.
For experiment [5], the target named is T2, Arginase-2, mitochondrial (Homo sapiens) (UniProt P78540).
T2 sequence (whole entry): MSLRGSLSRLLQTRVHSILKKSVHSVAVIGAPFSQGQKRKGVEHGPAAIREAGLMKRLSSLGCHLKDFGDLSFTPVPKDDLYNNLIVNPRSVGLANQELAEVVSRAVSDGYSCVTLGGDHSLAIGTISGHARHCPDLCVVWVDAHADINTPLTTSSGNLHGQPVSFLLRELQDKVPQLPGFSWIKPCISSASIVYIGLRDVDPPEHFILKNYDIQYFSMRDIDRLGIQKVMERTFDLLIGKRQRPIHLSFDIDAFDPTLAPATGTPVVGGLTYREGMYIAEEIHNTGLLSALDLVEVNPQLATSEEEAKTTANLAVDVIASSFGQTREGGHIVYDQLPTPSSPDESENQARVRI
The experiment can be described thus: in vitro enzyme assay to detect the production of urea directly proportional to the activity of Arginase II. Further: in the data most compounds retested in dose-response had high values. The class given is functional. The settings on record: 33.3 µM.

In experiment [6] the target is T3, Proteasome subunit beta (Trypanosoma cruzi) (UniProt O96673).
T3 sequence (whole entry): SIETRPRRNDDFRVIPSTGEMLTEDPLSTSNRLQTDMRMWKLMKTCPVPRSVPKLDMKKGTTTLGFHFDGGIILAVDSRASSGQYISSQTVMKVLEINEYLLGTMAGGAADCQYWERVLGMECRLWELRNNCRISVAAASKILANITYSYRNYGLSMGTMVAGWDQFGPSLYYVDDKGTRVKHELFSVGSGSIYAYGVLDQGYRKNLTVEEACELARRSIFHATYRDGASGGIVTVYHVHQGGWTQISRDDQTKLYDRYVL
Kind of experiment: Trypanosoma cruzi proteasome chymotrypsin-like activity (TcProtChymo) assay. Further: in the data most compounds retested in dose-response had high values. It counts as functional. The settings on record: 9.37 µM.

The species named for a further experiment is Homo sapiens. The experiment can be described thus: To identify inhibition of the IFN signalling (Jak-Stat) pathway via expression of an eGFP reporter gene under the control of an IFN-stimulated response element (ISRE) containing MxA promoter. The class given is functional. The settings on record: 30 µM.
For experiment [7], the target named is T4, Tyrosyl-tRNA synthetase, putative (Trypanosoma cruzi (strain CL Brener)) (UniProt Q4DSP6).
T4 sequence (whole entry): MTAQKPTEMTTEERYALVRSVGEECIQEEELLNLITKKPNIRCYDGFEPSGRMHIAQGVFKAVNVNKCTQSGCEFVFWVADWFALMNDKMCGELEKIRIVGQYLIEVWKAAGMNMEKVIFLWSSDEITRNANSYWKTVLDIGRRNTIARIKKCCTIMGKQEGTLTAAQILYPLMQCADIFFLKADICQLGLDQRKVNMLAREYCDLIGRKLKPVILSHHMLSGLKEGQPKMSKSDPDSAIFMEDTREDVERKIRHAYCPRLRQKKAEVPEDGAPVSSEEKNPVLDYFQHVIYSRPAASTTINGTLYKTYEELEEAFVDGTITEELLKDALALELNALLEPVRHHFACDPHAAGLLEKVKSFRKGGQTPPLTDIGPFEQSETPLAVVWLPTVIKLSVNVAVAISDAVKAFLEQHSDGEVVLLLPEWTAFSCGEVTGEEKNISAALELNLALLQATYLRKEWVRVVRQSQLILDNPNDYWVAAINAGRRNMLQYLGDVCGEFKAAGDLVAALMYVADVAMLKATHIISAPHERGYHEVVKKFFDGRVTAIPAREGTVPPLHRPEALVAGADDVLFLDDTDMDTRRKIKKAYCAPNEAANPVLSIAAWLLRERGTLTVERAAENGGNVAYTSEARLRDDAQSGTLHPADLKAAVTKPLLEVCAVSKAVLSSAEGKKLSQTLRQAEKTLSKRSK
The experiment can be described thus: Trypanosoma cruzi tyrosyl tRNA synthetase (TcYRS) _High Tyrosine SOP. Further: in the data most compounds retested in dose-response had high values. It counts as functional. The settings on record: 30 µM.

The target of experiment [8] is T4, Tyrosyl-tRNA synthetase, putative (Trypanosoma cruzi (strain CL Brener)). The experiment can be described thus: Trypanosoma cruzi tyrosyl tRNA synthetase (TcYRS) SOP. The class given is functional. The settings on record: 30 µM.
The target of experiment [9] is Chromo domain-containing protein 1 (Saccharomyces cerevisiae (strain ATCC 204508 / S288c) (Baker's yeast)) (UniProt P32657). The experiment can be described thus: ScCHD-1 Enzyme Inhibition Assay. Further: in the data most compounds retested in dose-response had high values. It counts as functional. Conditions: 30 µM.

For some of these results: Measured potencies and affinities stand elsewhere.

Sialic acid-binding Ig-like lectin 9 (Homo sapiens), sequence (Q9Y336 whole entry): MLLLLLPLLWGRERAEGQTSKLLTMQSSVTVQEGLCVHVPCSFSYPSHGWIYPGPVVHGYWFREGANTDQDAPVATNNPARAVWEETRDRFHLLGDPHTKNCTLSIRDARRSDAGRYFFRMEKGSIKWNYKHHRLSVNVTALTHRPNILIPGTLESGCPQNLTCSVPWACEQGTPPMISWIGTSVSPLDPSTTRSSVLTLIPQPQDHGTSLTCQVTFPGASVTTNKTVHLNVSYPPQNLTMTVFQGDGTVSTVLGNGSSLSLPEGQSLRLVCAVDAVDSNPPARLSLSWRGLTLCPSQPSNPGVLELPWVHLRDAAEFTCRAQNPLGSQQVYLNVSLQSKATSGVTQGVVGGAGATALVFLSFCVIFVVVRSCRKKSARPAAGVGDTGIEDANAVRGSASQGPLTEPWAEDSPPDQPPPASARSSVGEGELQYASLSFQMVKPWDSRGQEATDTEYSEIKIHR
Chromo domain-containing protein 1 (Saccharomyces cerevisiae (strain ATCC 204508 / S288c) (Baker's yeast)), sequence (P32657 whole entry, the tested form may be a part): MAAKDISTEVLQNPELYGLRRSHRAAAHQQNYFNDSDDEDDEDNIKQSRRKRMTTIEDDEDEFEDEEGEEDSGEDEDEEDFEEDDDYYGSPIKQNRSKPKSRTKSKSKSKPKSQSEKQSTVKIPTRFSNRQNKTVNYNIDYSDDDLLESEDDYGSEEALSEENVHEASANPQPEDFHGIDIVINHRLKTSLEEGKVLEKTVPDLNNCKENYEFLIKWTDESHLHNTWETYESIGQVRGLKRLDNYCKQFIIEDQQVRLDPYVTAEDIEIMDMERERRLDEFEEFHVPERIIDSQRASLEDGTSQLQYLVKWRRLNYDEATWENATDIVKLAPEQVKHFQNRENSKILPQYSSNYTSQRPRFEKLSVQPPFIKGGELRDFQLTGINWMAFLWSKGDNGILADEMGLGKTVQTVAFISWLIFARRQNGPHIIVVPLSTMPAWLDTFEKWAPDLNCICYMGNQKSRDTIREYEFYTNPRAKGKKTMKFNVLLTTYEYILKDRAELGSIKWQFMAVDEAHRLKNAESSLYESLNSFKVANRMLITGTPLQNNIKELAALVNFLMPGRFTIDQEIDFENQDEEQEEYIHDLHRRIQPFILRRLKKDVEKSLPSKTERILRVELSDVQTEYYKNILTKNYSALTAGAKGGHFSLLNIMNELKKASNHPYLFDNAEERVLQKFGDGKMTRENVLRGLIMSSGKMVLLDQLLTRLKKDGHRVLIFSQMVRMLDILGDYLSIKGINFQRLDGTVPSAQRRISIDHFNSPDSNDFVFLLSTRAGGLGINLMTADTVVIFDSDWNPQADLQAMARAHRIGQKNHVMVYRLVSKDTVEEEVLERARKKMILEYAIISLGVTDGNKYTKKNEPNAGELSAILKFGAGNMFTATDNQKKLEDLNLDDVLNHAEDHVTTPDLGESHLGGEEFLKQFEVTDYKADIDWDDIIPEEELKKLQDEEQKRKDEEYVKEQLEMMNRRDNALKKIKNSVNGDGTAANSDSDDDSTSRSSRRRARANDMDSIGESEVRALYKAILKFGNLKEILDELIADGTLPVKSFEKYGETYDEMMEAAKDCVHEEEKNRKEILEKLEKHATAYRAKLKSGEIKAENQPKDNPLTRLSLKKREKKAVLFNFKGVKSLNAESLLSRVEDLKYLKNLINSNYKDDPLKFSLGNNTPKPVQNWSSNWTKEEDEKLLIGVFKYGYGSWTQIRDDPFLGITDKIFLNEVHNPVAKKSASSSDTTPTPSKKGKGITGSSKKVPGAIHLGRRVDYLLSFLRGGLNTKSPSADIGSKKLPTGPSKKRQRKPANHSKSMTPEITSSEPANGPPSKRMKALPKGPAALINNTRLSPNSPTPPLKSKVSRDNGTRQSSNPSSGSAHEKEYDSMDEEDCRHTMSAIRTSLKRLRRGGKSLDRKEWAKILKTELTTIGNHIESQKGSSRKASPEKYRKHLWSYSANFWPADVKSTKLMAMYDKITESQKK
Protein translocase subunit SecA (Escherichia coli (strain K12)), sequence (P10408 whole entry): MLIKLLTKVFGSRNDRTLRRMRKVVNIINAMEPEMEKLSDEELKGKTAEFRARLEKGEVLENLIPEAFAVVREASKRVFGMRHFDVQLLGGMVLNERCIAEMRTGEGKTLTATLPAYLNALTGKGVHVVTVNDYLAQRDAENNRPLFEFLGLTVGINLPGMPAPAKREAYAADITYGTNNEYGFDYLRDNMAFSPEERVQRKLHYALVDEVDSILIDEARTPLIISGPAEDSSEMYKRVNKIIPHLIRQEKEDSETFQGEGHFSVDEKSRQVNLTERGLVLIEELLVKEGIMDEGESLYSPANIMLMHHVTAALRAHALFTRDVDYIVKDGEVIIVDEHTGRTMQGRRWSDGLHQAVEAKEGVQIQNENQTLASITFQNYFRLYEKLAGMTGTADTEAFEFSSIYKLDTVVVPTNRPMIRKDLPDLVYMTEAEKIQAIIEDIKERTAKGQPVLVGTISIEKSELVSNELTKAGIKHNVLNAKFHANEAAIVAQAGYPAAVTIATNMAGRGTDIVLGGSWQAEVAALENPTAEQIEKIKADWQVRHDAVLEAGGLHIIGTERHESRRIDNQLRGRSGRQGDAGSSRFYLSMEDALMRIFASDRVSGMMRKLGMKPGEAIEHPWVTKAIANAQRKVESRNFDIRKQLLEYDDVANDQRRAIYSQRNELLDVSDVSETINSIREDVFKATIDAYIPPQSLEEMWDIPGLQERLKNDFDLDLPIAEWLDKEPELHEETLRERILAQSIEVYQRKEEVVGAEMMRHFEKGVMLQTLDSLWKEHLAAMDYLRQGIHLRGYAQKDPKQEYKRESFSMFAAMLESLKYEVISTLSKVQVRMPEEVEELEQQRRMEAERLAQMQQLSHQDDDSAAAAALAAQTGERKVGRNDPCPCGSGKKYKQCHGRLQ

`COc1ccc(C2=C(C)C(N3CCc4ccccc4C3)=NS2(=O)=O)cc1`: the Percent Effect in experiment [1] is -1.81%; in [2], -7.79%; in [3], 1.57%; in [4], -18%; with Trypanosoma cruzi it was 3.45%; in experiment [5], 4.52%. The Percent Effect was 13.1% in experiment [6]; 9.07% in the experiment filed under Homo sapiens; -122% in [7]; -39.7% in experiment [8]; 79.2% in [9].

As to `Cc1cc(C(=O)N2CC[C@@H]3CN(S(C)(=O)=O)CCO[C@@H]3C2)c(C)o1`, the Percent Effect in experiment [1] is -2.68%; in [2], 13.5%; in experiment [3] it was 1.13%; in [4], -7.58%; with Trypanosoma cruzi it was -3.62%; in experiment [5] it was 2.87%. The Percent Effect in experiment [6] is 25.6%; in the experiment filed under Homo sapiens it was -7.91%; in experiment [7], 4.32%; in [8], 15.4%; in experiment [9] it was -2.64%.

Consider `CCn1cc(N2Cc3nc(N4CCOCC4)ncc3C2=O)cn1`, for which the Percent Effect in [1] is -4.68%; in experiment [2] it was 17.3%; in experiment [3] it was -4.89%; in experiment [4] it was 0.208%; in the experiment with Trypanosoma cruzi, 0.786%; in experiment [5], -9.33%. Besides, the Percent Effect is 4.44% in [6]; -2.82% in the experiment filed under Homo sapiens; 2.12% in experiment [7]; 5.13% in experiment [8]; -15.2% in experiment [9].

`O=C(NCCN1CCCCC1)c1scnc1Cl`: the Percent Effect in [1] was -0.516%; in [2] it was 15.8%; in [3], 7.25%; in experiment [4], -5.01%; in the experiment on Trypanosoma cruzi it was -5.7%; in [5] it was 3.24%. The Percent Effect was 13.6% in experiment [6]; 3.91% in the experiment listed under Homo sapiens; 9.36% in experiment [7]; 16.1% in [8]; -5.64% in experiment [9].

`CC(C(=O)NCCCn1ccnc1)n1cc(Br)cn1` (stereo unspecified): the Percent Effect in [1] was -3.65%; in [2], 2.6%; in experiment [3], -2.79%; in [4], 7.47%; in the experiment on Trypanosoma cruzi it was 3.83%; in [5], -33.1%. The Percent Effect was 10.7% in experiment [6]; -6.92% in the experiment filed under Homo sapiens; 7.53% in experiment [7]; 18.5% in experiment [8]; -2% in experiment [9].

On to `COC(=O)c1ccc(S(=O)(=O)NCc2cccnc2N(C)C)cc1`, for which the Percent Effect was -2.49% in [1]; 17.7% in experiment [2]; 0.13% in experiment [3]; -11% in [4]; -8.59% in the experiment on Trypanosoma cruzi; -4.18% in experiment [5]. Further, the Percent Effect in [6] was 4.67%; in the experiment listed under Homo sapiens it was 66.2%; in [7], -16.3%; in experiment [8], 16.5%; in [9], -6.7%.

Take `COc1c(CNCc2ccc(CN(C)C)cc2)c(C(C)C)nn1C`: the Percent Effect in [1] was 2.77%; in [2], -5.26%; in [3], 5.16%; in experiment [4], 1.34%; in the experiment on Trypanosoma cruzi, -1.5%; in [5], 3.45%. Besides, the Percent Effect in [6] was 2.34%; in the experiment filed under Homo sapiens, 11.8%; in experiment [7] it was -0.49%; in [8], 4.88%; in [9], -1.54%.

As to `Cc1cc(C)cc(-c2cccc(CC3(C(=O)O)CCOCC3)c2)c1`, the Percent Effect in experiment [1] is -0.147%; in [2], 4.05%; in experiment [3] it was 37.7%; in [4], 5.76%; in the experiment on Trypanosoma cruzi it was -8.1%; in experiment [5], -9.05%. Also, the Percent Effect is 15.1% in [6]; 31.5% in the experiment listed under Homo sapiens; -26.9% in experiment [7]; -45.5% in experiment [8]; -6.99% in experiment [9].

In the case of `O=C(CN1CCOC(Cn2cccn2)C1)Nc1nncs1` (stereo unspecified), the Percent Effect is -7.55% in experiment [1]; 10.4% in [2]; -7.65% in experiment [3]; -17.4% in experiment [4]; 10.3% with Trypanosoma cruzi; -4% in experiment [5]. Also, the Percent Effect in experiment [6] was 11.2%; in the experiment listed under Homo sapiens, 13.3%; in experiment [7] it was 9.52%; in [8] it was 18.8%; in experiment [9] it was -22.6%.

For the compound `Cc1n[nH]c(C2CN(C(=O)Cn3ccccc3=O)CCO2)n1` (stereo unspecified), the Percent Effect was -8.02% in experiment [1]; 1.27% in experiment [2]; 4.25% in experiment [3]; 2.29% in experiment [4]; -1.13% with Trypanosoma cruzi; 2.37% in experiment [5]. Moreover, the Percent Effect is 6.35% in experiment [6]; 1.57% in the experiment filed under Homo sapiens; 0% in experiment [7]; 2.53% in experiment [8]; -9.48% in experiment [9].

For the compound `CC(C(=O)NCc1ccnc(N2CCCC2)c1)n1cncn1` (stereo unspecified), the Percent Effect was -3.9% in [1]; 15.8% in experiment [2]; -4.58% in [3]; -5.93% in [4]; -5.45% in the experiment on Trypanosoma cruzi; 3.45% in experiment [5]. In addition, the Percent Effect is 7.18% in [6]; 26.8% in the experiment filed under Homo sapiens; 3.43% in experiment [7]; 0% in experiment [8]; -11.3% in experiment [9].

The values above are taken from ChEMBL document CHEMBL3988442, “University of Dundee, Small-Polar-MMV Screening Library” (2021).
